Assay results taken from PubChem BioAssay (Tox21).
Where “and” joins values, the source holds several entries; their conditions need not be identical. Equal values may be shown once. Results filed as inconclusive are left out. Calls of active or inactive are those of the source. Unless noted, the call rests on the fitted dose curve; in most records, active means well fitted curve in the direction sought with a large enough effect in the repeat runs; inconclusive means weak or mixed curves; inactive means no such curve, though single readings can be large; an effect the other way counts as inactive or inconclusive.

Experiments:
[1] = target: Estrogen receptor beta (Homo sapiens) (UniProt Q92731); assay: qHTS assay to identify small molecule agonists of the estrogen receptor beta (ER-beta) signaling pathway (AID 1259377; active means well fitted activation curve with a large enough effect in the signal ratio in the repeat runs, not every such curve was filed as active; the % refers to the signal ratio)
Procedure, shortened: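 In HEK293T cells bearing a UAS-beta-lactamase reporter under ER-beta control, DMSO-delivered compounds were incubated for 16 hr at 37C. Activity was detected as fluorescence 2 hours after LiveBLAzer B/G FRET substrate addition.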

[2] = target: Estrogen receptor beta (Homo sapiens) (UniProt Q92731); assay: qHTS assay to identify small molecule antagonists of the estrogen receptor beta (ER-beta) signaling pathway (AID 1259378; active means well fitted inhibition curve with a large enough effect in the signal ratio in the repeat runs, not every such curve was filed as active; the % refers to the signal ratio)
Procedure, shortened: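 ER-beta-UAS-bla HEK293T cells in 2% charcoal-stripped FBS medium treated with compound plus 1nM final 17-beta-estradiol for 16 hr at 37C. Beta-lactamase reporter read by FRET substrate fluorescence after 2 hours at room temperature.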

[3] = qHTS assay to identify small molecule agonists of the androgen receptor (AR) signaling pathway in the presence of an antagonist - cell viability counter screen (AID 1259379); further: nearly all actives have a fitted effect of over 25% in size; further: potency means the concentration at half of the fitted maximal effect;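 on activity change, negative = cytotoxicity: MDA-kb2 human breast cancer cells carrying an MMTV luciferase reporter; series mostly up to about 92 µM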
Procedure, shortened: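 MDA-kb2 cells (MMTV-luciferase, AR/GR), 3,000/well, 5 h attachment, then 3.0 µM nilutamide (final) and compounds at 15 concentrations. Viability by CellTiter-Fluor fluorescence after 16 h at 37 °C, 0% CO2, in the reporter wells.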

[4] = qHTS assay to identify small molecule antagonists of the estrogen receptor beta (ER-beta) signaling pathway - cell viability counter screen (AID 1259382); further: series mostly up to about 92 µM; nearly all actives have a fitted effect of over 55% in size
Procedure, shortened: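 ER-beta-UAS-bla HEK293T cells in 2% charcoal-stripped FBS medium, treated with compound plus 1 nM 17-beta-estradiol for 16 h at 37C. Viability read by CellTiter-Glo luminescence after 30 min at room temperature in the same wells.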

[5] = target: Estrogen receptor (Homo sapiens) (UniProt P03372); assay: qHTS assay to identify small molecule agonists of the estrogen receptor alpha (ER-alpha) signaling pathway in the presence of an antagonist (AID 1259383; calls by dose curve; further: top concentration of the series differs between compounds; nearly all actives have a fitted effect of over 15% in size)
Procedure, shortened: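 VM7Luc4E2 cells express endogenous full-length ER-alpha with an ERE-luciferase reporter and were hormone-deprived for 5 days. Compounds at 15 concentrations were added with 10.0nM ICI-182,780 for 22hr at 37C. Luminescence was read with ONE-Glo.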

[6] = qHTS assay to identify small molecule agonists of the estrogen receptor alpha (ER-alpha) signaling pathway in the presence of an antagonist - cell viability counter screen (AID 1259386);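 further: cells exposed to compounds for 22 h at 37 °C before the viability read; nearly all actives have a fitted effect of over 30% in size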; further: potency means the concentration at half of the fitted maximal effect; on activity change, negative = cytotoxicity: series mostly up to about 92 µM
Procedure, shortened: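 Cell viability in VM7Luc4E2 cells (endogenous full-length ER-alpha) measured by CellTiter-Fluor fluorescence in the same wells as the luciferase screen. Cells pre-cultured 5 days in charcoal-stripped serum, then treated 22 h with compounds at 15 concentrations plus 10.0nM ICI-182,780.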

[7] = target: Progesterone receptor (Homo sapiens) (UniProt P06401); assay: qHTS assay to identify small molecule agonists of the progesterone receptor (PR) signaling pathway (AID 1346784; calls by dose curve; further: nearly all actives have a fitted effect of over 30% in size)
Procedure, shortened: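 Using charcoal-stripped serum (2%) to limit endogenous steroids, PR-UAS-bla HEK 293T cells received compounds for 16 hr at 37C after 6 hr plating; beta-lactamase FRET fluorescence was recorded following 2 hr substrate loading at room temperature.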

[8] = target: Progesterone receptor (Homo sapiens) (UniProt P06401); assay: qHTS assay to identify small molecule antagonists of the progesterone receptor (PR) signaling pathway (AID 1346795; active means well fitted inhibition curve with a large enough effect in the signal ratio in the repeat runs, not every such curve was filed as active; the % refers to the signal ratio; further: potency means the concentration at half of the fitted maximal effect)
Procedure, shortened: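 Inhibition of R5020-induced (1 nM final) beta-lactamase reporter signal in PR-UAS-bla HEK293T cells was scored by FRET fluorescence after overnight (16 hr) compound treatment.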

[9] = qHTS assay to identify small molecule antagonists of the progesterone receptor (PR) signaling pathway - cell viability counter screen (AID 1346798); further: series mostly up to about 92 µM; nearly all actives have a fitted effect of over 50% in size
Procedure, shortened: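 ATP content as viability readout: CellTiter-Glo luminescence, 30 min room temperature, in PR-UAS-bla HEK293T cells after 16 hr compound/R5020 treatment at 37C and 5% CO2.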

[10] = qHTS assay to identify small molecule agonists of the progesterone receptor (PR) signaling pathway - cell viability counter screen (AID 1346799; calls by dose curve; further: nearly all actives have a fitted effect of over 45% in size)
Procedure, shortened: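 Cytotoxicity in PR-bla HEK293T cells: 16 h compound, 37C; CellTiter-Glo added post-FRET read; luminescence after 30 min RT.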

[11] = qHTS assay to identify small molecule antagonists of the TGF-beta/Smad signaling pathway - cell viability counter screen (AID 1346824); further: nearly all actives have a fitted effect of over 50% in size
Procedure, shortened: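 SBE-bla HEK 293T cells, incubated overnight, then compound plus 0.25 ng/mL TGF-beta1 (stock added) for 5 hr at 37 C. Viability was read in the same wells by CellTiter-Glo luminescence after 30 min at room temperature.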

[12] = qHTS assay to identify small molecule agonists of the TGF-beta/Smad signaling pathway - cell viability counter screen (AID 1346829); further: top concentration of the series differs between compounds; nearly all actives have a fitted effect of over 45% in size
Procedure, shortened: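 Compound-treated SBE-bla HEK 293T cells (5 hr, 37 C) were assessed for viability with CellTiter-Glo in parallel with the reporter read.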

[13] = target: Thyrotropin-releasing hormone receptor (Homo sapiens) (UniProt P34981); assay: qHTS assay to identify small molecule antagonists of the thyrotropin-releasing hormone receptor (TRHR) signaling pathway (AID 1346877; active means well fitted inhibition curve with a large enough effect in the repeat runs, not every such curve was filed as active; further: series mostly up to about 51 µM)
Procedure, shortened: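 TRHR-expressing HEK293 cells loaded with calcium dye for 2 h at 37 C; compounds pre-incubated 5 min at room temperature before TRH challenge at 1 nM final. Intracellular calcium fluorescence read kinetically for 3 min; 15 concentrations in triplicate.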

[14] = target: Thyrotropin-releasing hormone receptor (Homo sapiens) (UniProt P34981); assay: qHTS assay to identify small molecule agonists of the thyrotropin-releasing hormone receptor (TRHR) signaling pathway (AID 1346891; calls by dose curve; further: series mostly up to about 58 µM)
Procedure, shortened: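 In 1536-format, 1500 TRHR-Hek293 cells per well grew 18 h, took up calcium dye for 2 h at 37 °C, received compound, and were read kinetically; 15-point titrations, triplicates.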

[15] = qHTS assay to identify small molecule agonists of the estrogen receptor beta (ER-beta) signaling pathway - cell viability counter screen (AID 1259380); further: nearly all actives have a fitted effect of over 30% in size; further: potency means the concentration at half of the fitted maximal effect
Procedure, shortened: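 ER-beta-UAS-bla HEK293T cells in medium with 2% charcoal-stripped FBS, pre-incubated 6 hr, then treated 16 hr at 37C. Cytotoxicity read in the same wells by CellTiter-Glo luminescence after 30 min at room temperature.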

[16] = qHTS assay to identify small molecule agonists or antagonists of the thyroid stimulating hormone receptor (TSHR) signaling pathway - wild type cell line counter screen (AID 1259384; calls by dose curve)
Procedure, shortened: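 Wild-type Hek293 cells, 800/well, 18 h at 37C, then compound with Ro20-1724 for 30 min RT. cAMP by HTRF (cAMP-d2/anti-cAMP cryptate), 1 h RT, fluorescence read. 15 concentrations, triplicates.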

[17] = target: Thyrotropin receptor (Homo sapiens) (UniProt P16473); assay: qHTS assay to identify small molecule antagonists of the thyroid stimulating hormone receptor (TSHR) signaling pathway (AID 1259385; calls by dose curve; further: nearly all actives have a fitted effect of over 20% in size)
Procedure, shortened: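 TSHR-HEK293 cells (800/well) plated 18 h, then compounds with Ro20-1724 and TSH at 1.5 ng/mL final, 30 min at room temperature. cAMP quantified by HTRF (cAMP-d2/anti-cAMP-cryptate, 1 h); 15 concentrations in triplicate.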

[18] = qHTS assay to identify small molecule agonists of the TGF-beta/Smad signaling pathway (AID 1346859; active means well fitted activation curve with a large enough effect in the signal ratio in the repeat runs, not every such curve was filed as active; the % refers to the signal ratio; further: series mostly up to about 77 µM)
Procedure, shortened: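 Stable Smad binding element-beta-lactamase HEK 293T cells; 5 hr compound exposure at 37 C under 5% CO2; 2 hr room-temperature substrate step; fluorescence excited at 405 nm, collected at 460 nm and 530 nm.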

[19] = target: Androgen receptor (Homo sapiens) (UniProt P10275); assay: qHTS assay to identify small molecule agonists of the androgen receptor (AR) signaling pathway in the presence of an antagonist (AID 1259381; calls by dose curve; further: nearly all actives have a fitted effect of over 15% in size)
Procedure, shortened: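 MDA-kb2 cells carrying MMTV-luciferase (AR/GR responsive), 3,000 cells/well, co-treated with 3.0 uM nilutamide final. Compounds at 15 concentrations, 16 hr at 37C without CO2. Luciferase luminescence read after 30 min with ONE-Glo.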
On the % scale 0 is the no-effect control and ±100 the full control effect.

Chain of Estrogen receptor beta (Homo sapiens) (Q92731 whole entry, looked up): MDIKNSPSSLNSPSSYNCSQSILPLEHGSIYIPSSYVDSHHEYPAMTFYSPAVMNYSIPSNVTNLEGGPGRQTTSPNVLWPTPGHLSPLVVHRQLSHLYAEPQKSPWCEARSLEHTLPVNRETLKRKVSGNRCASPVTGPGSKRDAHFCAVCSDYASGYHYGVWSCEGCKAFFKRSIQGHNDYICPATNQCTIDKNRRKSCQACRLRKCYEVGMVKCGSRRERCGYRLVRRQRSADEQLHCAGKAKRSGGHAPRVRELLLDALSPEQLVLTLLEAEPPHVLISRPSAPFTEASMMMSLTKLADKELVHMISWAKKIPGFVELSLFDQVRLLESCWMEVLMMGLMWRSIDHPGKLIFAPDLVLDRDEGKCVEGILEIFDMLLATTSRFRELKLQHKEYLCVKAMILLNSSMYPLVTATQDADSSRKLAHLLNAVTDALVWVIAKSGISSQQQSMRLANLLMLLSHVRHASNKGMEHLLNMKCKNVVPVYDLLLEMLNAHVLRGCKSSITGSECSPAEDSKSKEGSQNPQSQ
Chain of Progesterone receptor (Homo sapiens) (P06401 whole entry, looked up): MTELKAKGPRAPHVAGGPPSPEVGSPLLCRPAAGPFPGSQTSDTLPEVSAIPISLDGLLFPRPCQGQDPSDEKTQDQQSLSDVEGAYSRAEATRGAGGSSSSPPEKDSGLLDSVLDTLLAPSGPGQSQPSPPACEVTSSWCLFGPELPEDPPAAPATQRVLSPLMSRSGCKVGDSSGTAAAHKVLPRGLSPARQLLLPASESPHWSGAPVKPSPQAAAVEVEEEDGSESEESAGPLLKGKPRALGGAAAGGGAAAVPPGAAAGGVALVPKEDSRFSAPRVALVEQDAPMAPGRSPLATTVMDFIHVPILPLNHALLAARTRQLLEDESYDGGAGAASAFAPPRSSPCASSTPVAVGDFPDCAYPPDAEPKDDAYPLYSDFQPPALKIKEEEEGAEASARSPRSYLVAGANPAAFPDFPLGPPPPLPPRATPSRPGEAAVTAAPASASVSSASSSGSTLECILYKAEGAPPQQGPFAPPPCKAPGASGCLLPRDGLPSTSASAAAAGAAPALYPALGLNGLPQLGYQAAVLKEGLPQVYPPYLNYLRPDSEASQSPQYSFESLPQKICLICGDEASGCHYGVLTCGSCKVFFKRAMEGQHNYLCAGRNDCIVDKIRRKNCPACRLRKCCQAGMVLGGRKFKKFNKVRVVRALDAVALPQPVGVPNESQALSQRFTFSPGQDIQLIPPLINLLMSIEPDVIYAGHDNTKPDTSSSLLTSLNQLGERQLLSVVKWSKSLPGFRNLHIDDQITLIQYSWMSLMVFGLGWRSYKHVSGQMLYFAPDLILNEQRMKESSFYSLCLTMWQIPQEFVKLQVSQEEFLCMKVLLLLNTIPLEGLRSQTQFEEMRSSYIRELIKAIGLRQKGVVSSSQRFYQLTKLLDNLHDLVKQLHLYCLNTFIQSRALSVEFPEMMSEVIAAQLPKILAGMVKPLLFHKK
Chain of Thyrotropin-releasing hormone receptor (Homo sapiens) (P34981 whole entry, looked up): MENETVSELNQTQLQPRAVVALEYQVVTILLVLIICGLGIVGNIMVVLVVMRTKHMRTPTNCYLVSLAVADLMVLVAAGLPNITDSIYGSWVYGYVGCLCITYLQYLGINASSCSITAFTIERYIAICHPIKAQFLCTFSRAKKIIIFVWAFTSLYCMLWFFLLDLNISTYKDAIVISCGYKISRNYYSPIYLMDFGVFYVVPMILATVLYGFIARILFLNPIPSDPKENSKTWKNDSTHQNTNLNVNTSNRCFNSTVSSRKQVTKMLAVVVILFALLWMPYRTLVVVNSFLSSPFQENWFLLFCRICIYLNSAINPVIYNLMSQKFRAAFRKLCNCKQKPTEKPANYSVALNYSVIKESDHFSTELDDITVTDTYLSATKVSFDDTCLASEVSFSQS
Chain of Thyrotropin receptor (Homo sapiens) (P16473 whole entry, looked up): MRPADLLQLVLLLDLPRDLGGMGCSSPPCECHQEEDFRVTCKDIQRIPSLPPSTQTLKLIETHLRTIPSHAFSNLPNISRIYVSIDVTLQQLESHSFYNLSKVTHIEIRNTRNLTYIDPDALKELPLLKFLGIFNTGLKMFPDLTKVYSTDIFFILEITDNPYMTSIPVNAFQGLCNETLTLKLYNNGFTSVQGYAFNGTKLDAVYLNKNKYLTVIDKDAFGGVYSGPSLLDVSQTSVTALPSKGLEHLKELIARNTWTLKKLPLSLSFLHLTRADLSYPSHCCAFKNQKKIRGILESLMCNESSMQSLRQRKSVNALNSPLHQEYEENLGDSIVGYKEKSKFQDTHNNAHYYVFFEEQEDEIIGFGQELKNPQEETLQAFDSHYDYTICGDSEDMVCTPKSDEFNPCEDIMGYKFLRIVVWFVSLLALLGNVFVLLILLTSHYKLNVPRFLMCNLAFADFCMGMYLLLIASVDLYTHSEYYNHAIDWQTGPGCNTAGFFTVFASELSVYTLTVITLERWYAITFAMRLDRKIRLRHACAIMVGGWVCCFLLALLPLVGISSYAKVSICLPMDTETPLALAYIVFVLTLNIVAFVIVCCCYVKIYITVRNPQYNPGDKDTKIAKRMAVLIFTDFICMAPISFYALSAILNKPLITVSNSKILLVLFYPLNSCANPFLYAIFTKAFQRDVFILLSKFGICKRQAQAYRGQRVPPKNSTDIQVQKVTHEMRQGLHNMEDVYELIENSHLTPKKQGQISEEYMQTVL
Chain of Estrogen receptor (Homo sapiens) (P03372 whole entry, looked up): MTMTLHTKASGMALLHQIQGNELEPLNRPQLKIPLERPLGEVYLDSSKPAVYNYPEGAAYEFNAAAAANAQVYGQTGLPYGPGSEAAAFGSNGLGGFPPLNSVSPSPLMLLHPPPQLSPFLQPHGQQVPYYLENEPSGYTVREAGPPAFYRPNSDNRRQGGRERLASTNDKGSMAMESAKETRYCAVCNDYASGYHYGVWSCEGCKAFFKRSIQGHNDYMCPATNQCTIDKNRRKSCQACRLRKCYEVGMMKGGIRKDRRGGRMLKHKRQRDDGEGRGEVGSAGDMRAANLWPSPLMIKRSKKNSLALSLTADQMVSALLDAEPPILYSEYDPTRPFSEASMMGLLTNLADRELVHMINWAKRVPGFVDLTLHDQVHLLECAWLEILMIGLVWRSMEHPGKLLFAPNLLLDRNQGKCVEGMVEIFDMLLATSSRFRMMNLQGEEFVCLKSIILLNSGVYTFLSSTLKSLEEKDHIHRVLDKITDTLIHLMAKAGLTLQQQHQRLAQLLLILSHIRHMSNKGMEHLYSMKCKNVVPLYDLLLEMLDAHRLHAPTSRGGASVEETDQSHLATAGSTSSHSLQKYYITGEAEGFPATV
Chain of Androgen receptor (Homo sapiens) (P10275 whole entry, looked up): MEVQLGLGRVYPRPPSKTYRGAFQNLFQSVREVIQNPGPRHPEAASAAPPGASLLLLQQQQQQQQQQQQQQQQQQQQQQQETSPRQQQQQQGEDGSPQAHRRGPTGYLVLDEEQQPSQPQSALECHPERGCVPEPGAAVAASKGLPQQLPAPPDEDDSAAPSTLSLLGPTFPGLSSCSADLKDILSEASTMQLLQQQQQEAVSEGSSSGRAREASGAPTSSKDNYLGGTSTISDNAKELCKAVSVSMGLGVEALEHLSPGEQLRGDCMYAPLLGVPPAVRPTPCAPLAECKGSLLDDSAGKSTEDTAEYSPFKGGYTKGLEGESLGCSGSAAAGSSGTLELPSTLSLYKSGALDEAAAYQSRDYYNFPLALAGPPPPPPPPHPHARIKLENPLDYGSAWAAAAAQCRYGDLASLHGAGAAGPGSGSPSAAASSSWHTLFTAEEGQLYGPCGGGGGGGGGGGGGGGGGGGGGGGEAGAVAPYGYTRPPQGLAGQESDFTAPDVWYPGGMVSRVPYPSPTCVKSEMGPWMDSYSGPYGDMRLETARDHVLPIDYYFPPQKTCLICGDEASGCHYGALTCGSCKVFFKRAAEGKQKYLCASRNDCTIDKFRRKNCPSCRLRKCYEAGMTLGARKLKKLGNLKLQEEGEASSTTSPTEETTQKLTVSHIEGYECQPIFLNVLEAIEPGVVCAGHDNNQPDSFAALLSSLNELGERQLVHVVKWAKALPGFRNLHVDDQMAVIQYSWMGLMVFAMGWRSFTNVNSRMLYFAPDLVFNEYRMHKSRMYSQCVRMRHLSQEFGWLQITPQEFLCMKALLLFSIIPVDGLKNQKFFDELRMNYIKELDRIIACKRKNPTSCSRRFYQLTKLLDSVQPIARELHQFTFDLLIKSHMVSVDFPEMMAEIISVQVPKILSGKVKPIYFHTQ

CN1CCCC1=O
inactive: Potency [1] | Potency [2] | Potency [3] | Potency [4] | Potency [5] | Potency [6] | Potency [7] | Potency [8] | Potency [9] | Potency [10] | Potency [11] | Potency [12] | Potency [13] | outcome [14]

c1cnc2c(c1)ccc1cccnc12
inactive: Potency [16] | Potency [17] | Potency [7] | Potency [11] | Potency [12] | Potency [18]
active: Potency [3] 15.5 µM and 30.6 µM and 21.7 µM | Potency [15] 2.43 µM | Potency [6] 5.5 µM

C=C(CC(=O)O)C(=O)O
inactive: Potency [1] | Potency [2] | Potency [3] | Potency [4] | Potency [16] | Potency [17] | Potency [6] | Potency [7] | Potency [9] | Potency [10] | Potency [11] | Potency [12] | Potency [13] | outcome [14]

Oc1ccc(Cc2ccccc2O)cc1
inactive: Potency [3] | Potency [4] | Potency [5] | Potency [16] | Potency [17] | Potency [6] | Potency [7] | Potency [11] | Potency [12] | Potency [18] | Potency [13] | outcome [14]
active: Potency [8] 43.8 µM and 48.6 µM

COc1cc(NC(=O)CC(C)=O)c(OC)cc1Cl
inactive: Potency [1] | Potency [2] | Potency [3] | Potency [15] | Potency [4] | Potency [5] | Potency [16] | Potency [17] | Potency [6] | Potency [7] | Potency [8] | Potency [9] | Potency [10] | Potency [11] | Potency [12] | Potency [18] | Potency [13] | outcome [14]

O=Cc1ccc(CO)o1
inactive: Potency [1] | Potency [2] | Potency [3] | Potency [15] | Potency [4] | Potency [5] | Potency [16] | Potency [17] | Potency [6] | Potency [7] | Potency [8] | Potency [9] | Potency [10] | Potency [11] | Potency [12] | Potency [18] | Potency [13] | outcome [14]

Cc1cccc(C)c1[N+](=O)[O-]
inactive: Potency [1] | Potency [2] | Potency [3] | Potency [4] | Potency [16] | Potency [17] | Potency [6] | Potency [7] | Potency [8] | Potency [9] | Potency [10] | Potency [11] | Potency [12] | Potency [18] | Potency [13] | outcome [14]

O=C1OC(=O)c2c(Cl)c(Cl)c(Cl)c(Cl)c21
inactive: Potency [3] | Potency [15] | Potency [4] | Potency [16] | Potency [17] | Potency [6] | Potency [7] | Potency [9] | Potency [10] | Potency [11] | Potency [12] | Potency [18] | Potency [13] | outcome [14]

CCCCCCCCCCCC(=O)N(C)CC(=O)O
inactive: Potency [1] | activity, negative = inhibition [2] 1.54% [at 8.39 µM] | Potency [3] | Potency [4] | Potency [5] | Potency [16] | Potency [17] | Potency [6] | Potency [7] | Potency [8] | activity change, negative = cytotoxicity [9] 0.0198% [at 8.39 µM] | Potency [11] | Potency [12] | Potency [18]

CC(C=O)Cc1ccc(C(C)(C)C)cc1 (stereo unspecified)
inactive: Potency [1] | Potency [2] | Potency [3] | outcome [19] | Potency [4] | Potency [16] | Potency [17] | Potency [6] | Potency [7] | Potency [8] | Potency [9] | Potency [10] | Potency [11] | Potency [12] | Potency [13] | outcome [14]
